# Among all 5,500 compounds or so, about 2,000 (36%) were called active. Inconclusive results (about 18%) are left out. The list shows a part of the results. Values without a mark were called inactive. No stated cut-off is given here; in the data, active means normalized growth mostly below about 0.91 (no sharp cut-off); inconclusive means no clear call, values can overlap the other calls; inactive means mostly above about 0.92.
# Assay: chemical genetic growth profiling, strain panel (AID 1159580);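 further: tested at 20 µM; growth read once vehicle control cultures reached saturation at 30 °C; 1 = growth at the plate median or of vehicle wells; lower values mean less growth of the strain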
# Settings: growth OD
structure (smiles),measurement,setting,value
CO[C@]12C[C@@H](COC(=O)c3cncc(Br)c3)CN(C)[C@@H]1Cc1cn(C)c3cccc2c13,normalized growth,"S. cerevisiae deletion strains, locus YJR075W, strain HOC1, active compounds read low",0.994
same,normalized growth,"S. cerevisiae deletion strains, locus YKL009W, strain mrt4, active compounds read low",0.968
same,normalized growth,"S. cerevisiae deletion strains, locus YKL068W, active compounds read low",0.997
same,normalized growth,"S. cerevisiae deletion strains, locus YKL085W, strain MDH1 (second series), active compounds read low",0.995
same,normalized growth,"S. cerevisiae deletion strains, locus YKL085W, strain MDH1, active compounds read low",0.995
same,normalized growth,"S. cerevisiae deletion strains, locus YKL160W, strain elf1, active compounds read low",0.984
same,normalized growth,"S. cerevisiae deletion strains, locus YKL190W, strain CNB1, active compounds read low",0.999
same,normalized growth,"S. cerevisiae deletion strains, locus YKR001C, strain vps1, active compounds read low",1.02
same,normalized growth,"S. cerevisiae deletion strains, locus YKR026C, strain gcn3, active compounds read low",1.03
same,normalized growth,"S. cerevisiae deletion strains, locus YKR091W, strain srl3, active compounds read low",0.981
same,normalized growth,"S. cerevisiae deletion strains, locus YLL001W, strain dnm1, active compounds read low",0.965
same,normalized growth,"S. cerevisiae deletion strains, locus YLL026W, active compounds read low",0.989
same,normalized growth,"S. cerevisiae deletion strains, locus YLL041C, strain sdh2, active compounds read low",0.998
same,normalized growth,"S. cerevisiae deletion strains, locus YLR027C, strain aat2, active compounds read low",0.964
same,normalized growth,"S. cerevisiae deletion strains, locus YLR039C, strain RIC1, active compounds read low",1.34 [resistant] (active)
same,normalized growth,"S. cerevisiae deletion strains, locus YLR058C, strain SHM2, active compounds read low",1
same,normalized growth,"S. cerevisiae deletion strains, locus YLR102C, strain apc9, active compounds read low",1.01
same,normalized growth,"S. cerevisiae deletion strains, locus YLR113W, strain HOG1, active compounds read low",0.954
same,normalized growth,"S. cerevisiae deletion strains, locus YLR221C, strain rsa3, active compounds read low",0.973
same,normalized growth,"S. cerevisiae deletion strains, locus YLR258W, strain gsy2, active compounds read low",0.997
same,normalized growth,"S. cerevisiae deletion strains, locus YLR262C, strain YPT6 (second series), active compounds read low",1.07
same,normalized growth,"S. cerevisiae deletion strains, locus YLR262C, strain YPT6, active compounds read low",1.45 [resistant] (active)
same,normalized growth,"S. cerevisiae deletion strains, locus YLR268W, strain sec22, active compounds read low",1.01
same,normalized growth,"S. cerevisiae deletion strains, locus YLR320W, strain mms22, active compounds read low",0.983
same,normalized growth,"S. cerevisiae deletion strains, locus YLR330W, strain CHS5, active compounds read low",1.01
same,normalized growth,"S. cerevisiae deletion strains, locus YLR342W, strain FKS1 (second series), active compounds read low",0.968
same,normalized growth,"S. cerevisiae deletion strains, locus YLR342W, strain FKS1, active compounds read low",0.975
same,normalized growth,"S. cerevisiae deletion strains, locus YLR357W, strain rsc2, active compounds read low",0.969
same,normalized growth,"S. cerevisiae deletion strains, locus YLR370C, strain arc18, active compounds read low",0.985
same,normalized growth,"S. cerevisiae deletion strains, locus YLR371W, strain rom2, active compounds read low",1.01
same,normalized growth,"S. cerevisiae deletion strains, locus YLR384C, strain iki3, active compounds read low",0.991
same,normalized growth,"S. cerevisiae deletion strains, locus YLR418C, strain cdc73, active compounds read low",1.03
same,normalized growth,"S. cerevisiae deletion strains, locus YML016C, strain PPZ1, active compounds read low",1.01
same,normalized growth,"S. cerevisiae deletion strains, locus YML032C, strain rad52, active compounds read low",1.01
same,normalized growth,"S. cerevisiae deletion strains, locus YML120C, strain ndi1, active compounds read low",0.993
same,normalized growth,"S. cerevisiae deletion strains, locus YML124C, strain tub3, active compounds read low",1.01
same,normalized growth,"S. cerevisiae deletion strains, locus YMR058W, strain fet3, active compounds read low",0.992
same,normalized growth,"S. cerevisiae deletion strains, locus YMR078C, strain ctf18, active compounds read low",1
same,normalized growth,"S. cerevisiae deletion strains, locus YMR125W, strain sto1, active compounds read low",0.977
same,normalized growth,"S. cerevisiae deletion strains, locus YMR129W, active compounds read low",0.977
same,normalized growth,"S. cerevisiae deletion strains, locus YMR205C, strain PFK2, active compounds read low",0.977
same,normalized growth,"S. cerevisiae deletion strains, locus YMR223W, strain ubp8, active compounds read low",0.984
same,normalized growth,"S. cerevisiae deletion strains, locus YMR231W, strain pep5, active compounds read low",0.997
same,normalized growth,"S. cerevisiae deletion strains, locus YMR263W, strain SAP30, active compounds read low",0.997
same,normalized growth,"S. cerevisiae deletion strains, locus YMR307W, strain GAS1, active compounds read low",1.08
same,normalized growth,"S. cerevisiae deletion strains, locus YNL067W, strain RPL9B, active compounds read low",0.985
same,normalized growth,"S. cerevisiae deletion strains, locus YNL071W, strain lat1, active compounds read low",0.944
same,normalized growth,"S. cerevisiae deletion strains, locus YNL128W, strain TEP1, active compounds read low",1.01
same,normalized growth,"S. cerevisiae deletion strains, locus YNL153C, strain GIM3, active compounds read low",0.99
same,normalized growth,"S. cerevisiae deletion strains, locus YNL183C, strain NPR1, active compounds read low",0.912
same,normalized growth,"S. cerevisiae deletion strains, locus YNL209W, strain ssb2, active compounds read low",0.996
same,normalized growth,"S. cerevisiae deletion strains, locus YNL233W, strain BNI4, active compounds read low",0.997
same,normalized growth,"S. cerevisiae deletion strains, locus YNL248C, strain rpa49, active compounds read low",0.934
same,normalized growth,"S. cerevisiae deletion strains, locus YNL250W, strain rad50, active compounds read low",1
same,normalized growth,"S. cerevisiae deletion strains, locus YNL271C, strain bni1, active compounds read low",1.01
same,normalized growth,"S. cerevisiae deletion strains, locus YNL298W, strain CLA4, active compounds read low",1.01
same,normalized growth,"S. cerevisiae deletion strains, locus YNL307C, strain MCK1, active compounds read low",0.975
same,normalized growth,"S. cerevisiae deletion strains, locus YNL322C, strain KRE1 (second series), active compounds read low",0.985
same,normalized growth,"S. cerevisiae deletion strains, locus YNL322C, strain KRE1, active compounds read low",1
same,normalized growth,"S. cerevisiae deletion strains, locus YNR049C, strain mso1, active compounds read low",0.993
same,normalized growth,"S. cerevisiae deletion strains, locus YNR052C, strain pop2, active compounds read low",1
same,normalized growth,"S. cerevisiae deletion strains, locus YOL006C, strain TOP1, active compounds read low",1.06
same,normalized growth,"S. cerevisiae deletion strains, locus YOL012C, strain htz1",1.03
same,normalized growth,"S. cerevisiae deletion strains, locus YOL147C, strain pex11, active compounds read low",1.01
same,normalized growth,"S. cerevisiae deletion strains, locus YOR001W, strain rrp6, active compounds read low",0.972
same,normalized growth,"S. cerevisiae deletion strains, locus YOR061W, strain CKA2, active compounds read low",1
same,normalized growth,"S. cerevisiae deletion strains, locus YOR069W, strain VPS5, active compounds read low",1
same,normalized growth,"S. cerevisiae deletion strains, locus YOR070C, strain gyp1, active compounds read low",0.994
same,normalized growth,"S. cerevisiae deletion strains, locus YOR080W, strain dia2, active compounds read low",0.983
same,normalized growth,"S. cerevisiae deletion strains, locus YOR083W, strain WHI5, active compounds read low",0.978
same,normalized growth,"S. cerevisiae deletion strains, locus YOR106W, strain vam3, active compounds read low",0.968
same,normalized growth,"S. cerevisiae deletion strains, locus YOR136W, strain idh2, active compounds read low",0.992
same,normalized growth,"S. cerevisiae deletion strains, locus YOR144C, strain elg1, active compounds read low",1.01
same,normalized growth,"S. cerevisiae deletion strains, locus YOR184W, strain ser1, active compounds read low",0.988
same,normalized growth,"S. cerevisiae deletion strains, locus YOR231W, strain MKK1, active compounds read low",0.983
same,normalized growth,"S. cerevisiae deletion strains, locus YOR265W, strain rbl2, active compounds read low",0.987
same,normalized growth,"S. cerevisiae deletion strains, locus YOR270C, strain vph1, active compounds read low",1.01
same,normalized growth,"S. cerevisiae deletion strains, locus YOR290C, strain snf2, active compounds read low",0.982
same,normalized growth,"S. cerevisiae deletion strains, locus YOR316C, strain cot1, active compounds read low",1
same,normalized growth,"S. cerevisiae deletion strains, locus YPL051W, strain arl3, active compounds read low",0.97
same,normalized growth,"S. cerevisiae deletion strains, locus YPL055C, strain LGE1, active compounds read low",0.977
same,normalized growth,"S. cerevisiae deletion strains, locus YPL078C, strain atp4, active compounds read low",0.975
same,normalized growth,"S. cerevisiae deletion strains, locus YPL106C, strain sse1, active compounds read low",1.01
same,normalized growth,"S. cerevisiae deletion strains, locus YPL240C, strain hsp82, active compounds read low",1.02
same,normalized growth,"S. cerevisiae deletion strains, locus YPL241C, strain CIN2, active compounds read low",0.999
same,normalized growth,"S. cerevisiae deletion strains, locus YPL256C, strain CLN2, active compounds read low",0.972
same,normalized growth,"S. cerevisiae deletion strains, locus YPR119W, strain clb2, active compounds read low",1.01
same,normalized growth,"S. cerevisiae deletion strains, locus YPR141C, strain kar3, active compounds read low",1.01
same,normalized growth,"S. cerevisiae deletion strains, locus YPR163C, strain tif3, active compounds read low",1.02
same,normalized growth,"S. cerevisiae deletion strains, locus YPR167C, strain met16, active compounds read low",1.01
same,normalized growth,"S. cerevisiae deletion strains, strain wtn01, active compounds read low",1.02
same,normalized growth,"S. cerevisiae strains, strain wild type, active compounds read low",0.993

# Source: PubChem BioAssay AID1159580 (chemical genetic matrix, 2015)
